This is a sample that favours compounds with a hit; in the whole collection about 2.4% have one here.
Pol eta inh: DNA polymerase eta (human) inhibition | recombinant Pol eta, fluorescent DNA replication assay | hit rate 1.2% among 390,000 | AID 588591 | Potency, µM (doses to about 114 µM), without a hit: at the top dose activity change, negative = inhibition, hits mostly inhibitors | Q9Y253; further: on the % scale 0 is the no-effect control and ±100 the full control effect
Target sequence (Q9Y253 whole entry, looked up): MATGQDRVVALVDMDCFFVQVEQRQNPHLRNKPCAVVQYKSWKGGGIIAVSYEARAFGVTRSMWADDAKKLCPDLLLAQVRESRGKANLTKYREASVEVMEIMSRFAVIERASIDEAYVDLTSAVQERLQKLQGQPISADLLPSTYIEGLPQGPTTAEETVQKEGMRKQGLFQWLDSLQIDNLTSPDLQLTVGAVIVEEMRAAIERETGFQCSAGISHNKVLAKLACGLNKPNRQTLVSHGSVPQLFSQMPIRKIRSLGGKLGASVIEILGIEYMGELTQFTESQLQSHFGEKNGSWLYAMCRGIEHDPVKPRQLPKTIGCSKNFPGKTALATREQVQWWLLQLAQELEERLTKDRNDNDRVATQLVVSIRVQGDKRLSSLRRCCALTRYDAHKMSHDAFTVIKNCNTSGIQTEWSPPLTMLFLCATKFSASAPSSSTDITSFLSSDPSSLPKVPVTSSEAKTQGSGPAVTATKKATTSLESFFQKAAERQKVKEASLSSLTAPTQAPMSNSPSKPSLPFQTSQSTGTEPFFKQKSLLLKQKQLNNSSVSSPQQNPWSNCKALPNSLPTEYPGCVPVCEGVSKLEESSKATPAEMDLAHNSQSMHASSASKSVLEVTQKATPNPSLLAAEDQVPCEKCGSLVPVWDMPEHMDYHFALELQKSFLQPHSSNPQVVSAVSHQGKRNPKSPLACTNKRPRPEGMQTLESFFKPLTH
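Pol eta at 10 nM preincubated with compounds 15 min at room temperature; reaction started with fluorescent substrate (50 nM final) and read kinetically at 0 and 10 min.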
POLB inh: blocks human DNA polymerase beta activity | Pol beta primer extension/strand displacement, fluorescence kinetic | Potency, µM (titrated, usually from 114 µM), inactives show top-dose activity change, negative = inhibition, hits mostly inhibitors | hit rate 1.3% among 340,000 | AID 485314; further: on the % scale 0 is the no-effect control and ±100 the full control effect
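Pol beta (10 nM) and compounds were preincubated 15 min at room temperature, then 50 nM substrate (final) started primer extension/strand displacement. Reads were taken at 0 and 10 min; concentration-response data were fitted to a four-parameter Hill equation.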
POLK inh: inhibitors of human DNA polymerase kappa; purified Pol kappa, fluorescent DNA synthesis assay, 10 min; hit rate 0.53% among 400,000; Q9UBT6; Potency, µM (highest dose often 107 µM), inactives show at the top dose activity, negative = inhibition, most hits filed as inhibitors; AID 588579; further: on the % scale 0 is the no-effect control and ±100 the full control effect
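Readout: fluorescence, taken kinetically at 0 and 10 min. Conditions: 10 nM Pol kappa, 15 min RT compound preincubation, 50 nM substrate final. Controls: enzyme-free buffer wells.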
WRN inhibitor: inhibitors of human WRN helicase | Potency, µM (series often up to 114 µM), without a hit: top-dose activity change, negative = inhibition, most hits filed as inhibitors | WRN helicase unwinding, fluorescent forked duplex, kinetic | hit rate 0.46% among 360,000 | Q14191; further: on the % scale 0 is the no-effect control and ±100 the full control effect; nearly all actives have a fitted effect of over 55% in size
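Fluorescence dequenching readout, ex 525 nm/em 598 nm, kinetic mode: forked duplex DNA (100 nM final) with adjacent fluorophore and quencher unwound by WRN (20 nM final) with 2 mM ATP. Compound preincubation 15 min, room temperature.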
FEN1 inh: human FEN1 inhibition; Recombinant FEN1 flap cleavage, fluorescence, 15 min; AID 588795; P39748; hit rate 0.35% among 390,000; Potency, µM (series often up to 114 µM), for inactives: at the highest dose activity change, negative = inhibition, actives largely listed as inhibitors; further: on the % scale 0 is the no-effect control and ±100 the full control effect; nearly all actives have a fitted effect of over 65% in size
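Nuclease activity of 10 nM FEN1 was measured after 15 min of room-temperature exposure to titrated compounds, by adding 50 nM flap substrate and reading plates at 0 and 15 min.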
POLI inh: blocks human DNA polymerase iota activity | Q9UNA4 | Pol iota fluorescent replication assay, 10 min | Potency, µM (top dose mostly 115 µM), without a hit: at the highest dose activity, negative = inhibition, actives largely listed as inhibitors | hit rate 1% among 390,000 | AID 588590
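Fluorescent replication assay read twice, at 0 min and 10 min after adding 50 nM (final) substrate. Enzyme (10 nM) and compounds were first incubated 15 min at room temperature; enzyme-free buffer wells were negative controls.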
Starred values were filed as active, the others as inactive; ? = inconclusive; nt = no result given; ! = a repeat was not active; [ ] = another dose, or the depositor's remark. The call rests on the fitted dose curve; in most records, active means well fitted curve in the direction sought with a large enough effect; inconclusive means small, poorly fitted or top-dose-only effect, or another doubt; inactive means no such curve, though single readings can be large; an effect the other way counts as inactive or inconclusive. Potency means the concentration at half of the fitted maximal effect.

SMILES	Pol eta inh	POLB inh	POLK inh	WRN inhibitor	FEN1 inh	POLI inh
O=C(N/N=C/c1ccccc1O)NC12CC3CC(CC(C3)C1)C2	-12.3%	2.3%	-2.6%	-4.4%	-28.5%	-10.3%
CC12CCC=CC1C(c1cccc([N+](=O)[O-])c1)N(Cc1ccccc1)C2=O (configuration not stated)	nt	nt	-23.5%	nt	-6.6%	-24.0%
O=C(CSc1nnc(-c2ccc(Cl)cc2)o1)N1CCN(c2ccccc2)CC1	nt	31.6µM*	nt	nt	nt	nt
CN(C)C(CN=C1NS(=O)(=O)c2ccccc21)c1ccco1 (configuration not stated)	-19.7%	?	-31.4%	-3.2%	-5.4%	79.4µM*
COc1ccccc1-n1c(C)cc(/C=C2/C(=N)N3C(=NC2=O)SN=C3S(C)(=O)=O)c1C	79.4µM*	-11.8%	-35.5%	-8.0%	-0.8%	-5.6%
COc1cc(OC)cc(C(=O)Nc2nnc(NC(=S)Nc3ccccc3)s2)c1	?	-3.4%	79.4µM*	?	-12.9%	5.0%
COc1ccc(/C=N/NC(=O)c2ccc(Br)cc2)cc1Cn1cc(Cl)cn1	?	?	-10.9%	?	-2.6%	50.1µM*
O=C(O)C1C2C=CC(O2)C1C(=O)NCCC1=CCCCC1 (configuration not stated)	50.1µM*	?	-21.5%	-19.1%	4.6%	?
Cc1cccc(NC(=O)c2ccc(-c3nc(CSc4ccccc4)c(C)o3)cc2)c1C	-20.8%	22.9%	-7.4%	nt	-15.4%	17.1%
Cc1ccc(NC(=O)Nc2ccc3c(c2)CCC3)cc1	1.2%	?	-15.7%	5.7%	-5.8%	-16.9%
COc1ccccc1/C=N/Nc1nncc2ccccc12	2.9%	3.1%	-12.0%	-33.4%[57.1 µM]	-1.1%	63.4%
Nc1ccc(O)cc1	nt	nt	89.1µM*	nt	?	7.08µM*
CCOc1ccc(CNC(=O)c2c(C)nn(-c3ccc(F)cc3)c2-n2cccc2)cc1	-22.9%	-1.2%	-0.4%	nt	7.4%	7.8%
CCCNC(=O)[C@H]1O[C@@H]1C(=O)N[C@H](C(=O)N1CCC[C@H]1C(=O)OC)[C@@H](C)CC	nt	nt	4.5%[19.4 µM]	nt	nt	nt
Cc1ccccc1-c1cncnc1NCc1cccs1	nt	nt	-2.3%[60.1 µM]	nt	nt	nt
O=C(O)c1cc(O)c2c(c1)[C@@H]([C@H]1c3cc(C(=O)O)cc(O)c3C(=O)c3c(O[C@@H]4O[C@H](CO)[C@@H](O)[C@H](O)[C@H]4O)cccc31)c1cccc(O[C@@H]3O[C@H](CO)[C@@H](O)[C@H](O)[C@H]3O)c1C2=O	0.794µM*	nt	1.26µM*	3.16µM*	3.16µM*	-93.7%
O=C(O)/C=C/c1cnc2ccccc2n1	-13.6%	-5.3%	-8.6%	-4.6%	17.1%	24.5%
C#CCOc1c(/C=C\c2nc(O)c([N+](=O)[O-])c(=O)[nH]2)cc(Br)cc1OC	35.5µM*	?	-43.1%	-1.0%[11.6 µM]	?	?
O=C1NC(=S)N/C1=C/c1ccc(-c2c(Br)cc([N+](=O)[O-])cc2Br)o1	nt	8.91µM*	nt	nt	nt	nt
Cc1cc(C)cc(S(=O)(=O)N2CCN(c3nc(-c4cccs4)nc4ccccc34)CC2)c1	nt	nt	-18.0%	nt	-6.0%	-8.3%
O=C(/C(=N/N=C/c1ccc(O)c(O)c1O)c1ccccc1)c1ccccc1	?	3.55µM*	-31.5%	-31.1%	?	17.8µM*
Nc1cc(C(=O)O)ccc1N1CCCCC1	10µM*	?	79.4µM*	?	-9.5%	?
O=c1c(O)c(-c2ccccc2)oc2cc(O)cc(O)c12	-18.4%	nt	13.8%	4.6%	-9.1%	45.8%
Cn1c(=O)c(-c2ccc(Cl)cc2)nc2cnc(N3CCOCC3)nc21	nt	nt	-2.8%[60.1 µM]	nt	nt	nt
Cc1cc2c(c(C)c1Cl)C(c1ccc3c(c1)OCO3)CC(O)(c1ccccc1)O2 (configuration not stated)	nt	nt	-10.2%	nt	-5.6%	-16.0%
CCCCn1c(SCC(=O)NC(=O)NCc2ccco2)nc2cc(S(N)(=O)=O)ccc21	79.4µM*	28.2µM*	?	-8.9%[11.6 µM]	7.5%	?
COc1cccc(OCc2cc(C3Nc4ccccc4C(=O)N3c3ccccc3)ccc2OC)c1 (configuration not stated)	nt	nt	8.9%	nt	3.4%	26.1%
CCCC1Cc2nc(Cl)c(C#N)cc2CO1 (configuration not stated)	?	44.7µM*	-29.7%	-12.5%	2.7%	?
O=C(C[n+]1cccc2cc(Cl)ccc21)c1ccc(I)cc1	nt	nt	-16.0%	nt	-3.2%	4.5%

Source: PubChem BioAssay
